According to a collection of fitness landscapes (doi:10.1016/j.celrep.2020.107928):
Over roughly 81,000 sequences, “one-hybrid fitness for binding parS DNA” has its median near -0.17; the highest 2% begin near 0.51. For the sample, the highest values were picked, then their nearest neighbours and some sequences at random.

B1: Caulobacter ParB omega fusion; a variant is named by its letters at X, in order, B8GW30 (parent)
chain: MESVVVGEPGMSEGRRGLGRGLSALLGEVDAAPAQAPGEQLGGSREAPIEILQRNPDQPRRTFREEDLEDLSNSIREKGVLQPILVRPSPDTAGEYQIVAGERAWRAAQRAGLKTVPIMVRELDDLAVLEIGIIENVQRADLNVLEEALSYKVLMEKFERTQENIAQTIGKSXSHVANXMRLLXLPDEVQSYLVSGELTAXHARAIAAAADPVALAKQIIEGGLSVRETEALARKAPNLSAGKSKGGRPPRVKDTDTQALESDLSSVLGLDVSIDHRGSTGTLTITYATLEQLDDLCNRLTRGI

Variants of: B1
Assay: one-hybrid fitness for binding parS DNA (scaled: cognate 1, non-cognate 0); higher = stronger binding
Details: with parS DNA site
Method in brief: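 Fitness here means the log change in variant-to-wild-type read ratio between plasmids sequenced before and after selection. That scale was set so cognate equals 1 and non-cognate equals 0. The selection was a bacterial one-hybrid screen of Caulobacter ParB libraries, four specificity codons randomised, in E. coli USO carrying a HIS3 reporter with the site 19 bp from the promoter, grown 48 hours at 37°C on M9-minus-histidine with 0.1 mM IPTG and 5 mM 3-AT.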

Variant | one-hybrid fitness for binding parS DNA
LNTV | ≤ 0.2
MPHS | ≤ 0.2
CAAN | ≤ 0.2
RDHC | ≤ 0.2
RMHK | ≤ 0.2
RPHC | ≤ 0.2
RSHC | 0.968
RMHL | ≤ 0.2
RRHQ | ≤ 0.2
RCHC | 1
RRHC | 0.616
REHC | ≤ 0.2
RRHF | ≤ 0.2
RMHC | 0.979
RSHF | 0.257
MHLM | ≤ 0.2
TNRP | ≤ 0.2
MWSS | ≤ 0.2
SVES | ≤ 0.2
RRCP | ≤ 0.2
RKCN | 0.302
RHCH | ≤ 0.2
RKCP | ≤ 0.2
RRCD | ≤ 0.2

Variant | one-hybrid fitness for binding parS DNA
RICS | 1.02
RHCS | 0.938
RKCS | 0.855
RICN | 0.447
RICH | 0.24
RHCP | ≤ 0.2
RRCS | 0.67
PGNH | ≤ 0.2
VCRG | ≤ 0.2
IYRT | ≤ 0.2
LYPG | ≤ 0.2
CREE | ≤ 0.2
CEDV | ≤ 0.2
YGYI | ≤ 0.2
FTNL | ≤ 0.2
MSES | ≤ 0.2
RTCS | 0.99
RCCS | 1.01
RFCS | 1
RCCP | 0.223
RFCP | ≤ 0.2
RLCH | 0.22
RPCS | ≤ 0.2
RLCS | 1.03

Variant | one-hybrid fitness for binding parS DNA
RLCN | 0.457
RTCH | 0.289
RFCN | 0.375
RTCP | ≤ 0.2
PMLA | ≤ 0.2
LCAF | ≤ 0.2
IIKG | ≤ 0.2
WMTR | ≤ 0.2
RCFL | ≤ 0.2
LMPT | ≤ 0.2
VVHG | ≤ 0.2
EKSI | ≤ 0.2
RACP | ≤ 0.2
RMCP | ≤ 0.2
RSCH | 0.223
RSCN | 0.407
RMCS | 1.01
RSCS | 0.995
RMCD | ≤ 0.2
RACH | 0.306
RACS | 1
CVLT | ≤ 0.2
RWPM | ≤ 0.2
GPYM | ≤ 0.2

Variant | one-hybrid fitness for binding parS DNA
RKFY | 0.363
RKAQ | ≤ 0.2
RKAC | 0.878
RKFC | 0.878
RKAM | 0.264
RKFF | ≤ 0.2
AFRC | ≤ 0.2
LDSE | ≤ 0.2
NVKW | ≤ 0.2
VMRY | ≤ 0.2
RTCT | 0.917
RCCT | 0.913
RSCM | 0.347
RPCT | ≤ 0.2
RSCT | 0.809
RECT | ≤ 0.2
RDCT | ≤ 0.2
RTCF | 0.252
RMCL | ≤ 0.2
RTCM | 0.298
RMCT | 0.888
RMCM | 0.362
